# Reference: the supplement of paper PMC8728848
# The entries come from a sample that favours the strongest signals as a whole.
# B1: Epf (Streptococcus pyogenes) (protein)
# chain: GDHGPEFNGVMVVKAAEAEELPDDLMNFKGTWEVSADGSSGRFFSKGATDSYVFHLIPAKDVKKPGWREHNEVKDSYIKIDKQSIAARYKTSTTAPYSVAFKVNTKSLIKDHDYKITFEQGQIASGITVDYRIGSAFNKTTDDSFKISDESKYASNVKIEGEEQGFKQREQGDKTISFRTLKEGPMSLVLLSKVEKKPQGDLDVEFKNLKIIDVTNPSQLDKGVAYVGNKNVQLTLKSDDGRTNFEGDEISLFNSRGELLQTVTVTKDQQNPISITLSEDQAKSLKNKEKLKVSIKQKQSKKTSKDFFFEVGIDPKVEAKQKEKLLELDKVKKQIEDSINGDAWLPEKPVDLQGDHGLSAWSHPQFEK
# B2: BC2L-D C-terminal domain (Burkholderia cenocepacia), Q39MQ9_BURS3 (protein)
# chain: LVIVDAVTLLSAYPEASRDPAAPTVIDGRHLYVVSPGDAAQLGHNDSRLFTGLSPGDQLHLRETALALRAEVSVLFIRFALKDAGIVAPIELEVRDAATAVPDADDLLHPSCRPLKDHYWRSDVLAAGATTCTADFAVCDRDGTVSGYFRWETSIEIAGSQPDTKQPGFKPSSDRNGNFSLPPNTAFKAIFYANAADRQDLKLFIDDAPEPAATFVGNSEDGVRLFTLNSKGGKIRIEASANGRQSATDARLAPLSAGDTVWLGWLGAEDGADADYNDGIVILQWPIT
# Tests used:
# Assay in all cases: glycan array binding signal (z-score within array); higher = stronger binding
# Conditions in all cases: glycan notation: IUPAC condensed, linker removed
# [1] = biological target: GlcNAc(b1-3)Gal(b1-4)GlcNAc(b1-3)Gal(b1-4)GlcNAc(b1-3)Gal(b1-4)GlcNAc(b1-2)Man(a1-3)[GlcNAc(b1-3)Gal(b1-4)GlcNAc(b1-3)Gal(b1-4)GlcNAc(b1-3)Gal(b1-4)GlcNAc(b1-2)Man(a1-6)]Man(b1-4)GlcNAc(b1-4)[Fuc(a1-6)]GlcNAc
# Outline: (§1)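 Glycan array data were curated from 3228 arrays in the Consortium for Functional Glycomics database and kept only where the protein sequence was available. Glycan names were converted to IUPAC-condensed notation, and columns mapping to the same glycan were averaged. The binding signal is a within-array Z-score, averaged across arrays of the same protein sequence at different concentrations or buffers and across linkers. Negative Z-scores can be read as non-binding.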
# [2] = biological target: GlcNAc(b1-3)Gal(b1-4)GlcNAc(b1-3)Gal(b1-4)GlcNAc(b1-3)Gal(b1-4)GlcNAc(b1-2)[GlcNAc(b1-3)Gal(b1-4)GlcNAc(b1-3)Gal(b1-4)GlcNAc(b1-3)Gal(b1-4)GlcNAc(b1-6)]Man(a1-6)[GlcNAc(b1-3)Gal(b1-4)GlcNAc(b1-3)Gal(b1-4)GlcNAc(b1-3)Gal(b1-4)GlcNAc(b1-2)Man(a1-3)]Man(b1-4)GlcNAc(b1-4)[Fuc(a1-6)]GlcNAc
# Outline: as §1
# [3] = biological target: GlcNAc(b1-4)GlcNAc
# Outline: as §1
# [4] = biological target: GlcNAc(b1-4)[GlcNAc(b1-6)]GalNAc
# Outline: as §1
# [5] = biological target: GlcNAc(b1-6)Gal(b1-4)GlcNAc
# Outline: as §1
# [6] = biological target: Man(a1-2)Man(a1-2)Man(a1-6)[Man(a1-3)]Man
# Outline: as §1
# [7] = biological target: Man(a1-3)[Man(a1-6)]Man(b1-4)GlcNAc(b1-4)GlcNAc
# Outline: as §1
# [8] = biological target: Man(b1-4)GlcNAc
# Outline: as §1
# [9] = biological target: Neu5Ac(a2-3)Gal
# Outline: as §1
# [10] = biological target: Neu5Ac(a2-3)Gal(b1-3)GalNAc6S
# Outline: as §1
# [11] = biological target: Neu5Ac(a2-3)Gal(b1-3)GlcNAc(b1-3)Gal(b1-4)GlcNAc
# Outline: as §1
# [12] = biological target: Neu5Ac(a2-3)Gal(b1-4)GlcNAc(b1-2)Man(a1-3)[Neu5Ac(a2-6)Gal(b1-4)GlcNAc(b1-2)Man(a1-6)]Man(b1-4)GlcNAc(b1-4)GlcNAc
# Outline: as §1
# [13] = biological target: Neu5Ac(a2-3)Gal(b1-4)GlcNAc(b1-3)Gal(b1-4)GlcNAc(b1-2)Man(a1-3)[Neu5Ac(a2-3)Gal(b1-4)GlcNAc(b1-3)Gal(b1-4)GlcNAc(b1-2)Man(a1-6)]Man(b1-4)GlcNAc(b1-4)GlcNAc
# Outline: as §1
# [14] = biological target: Neu5Ac(a2-3)Gal(b1-4)[Fuc(a1-3)]GlcNAc(b1-2)Man
# Outline: as §1
# [15] = biological target: Neu5Ac(a2-8)Neu5Ac
# Outline: as §1
# [16] = biological target: Neu5Ac(a2-8)Neu5Ac(a2-8)Neu5Ac
# Outline: as §1
# [17] = biological target: Neu5Gc(a2-3)Gal(b1-4)GlcNAc
# Outline: as §1
# [18] = biological target: Fuc(a1-2)Gal(b1-3)GalNAc(a1-3)[Fuc(a1-2)]Gal(b1-4)Glc
# Outline: as §1
# [19] = biological target: Fuc(a1-2)Gal(b1-3)GalNAc(b1-4)[Neu5Ac(a2-3)]Gal(b1-4)Glc
# Outline: as §1
# [20] = biological target: Fuc(a1-2)Gal(b1-3)GlcNAc
# Outline: as §1
# [21] = biological target: Fuc(a1-2)Gal(b1-3)GlcNAc(b1-3)GalNAc
# Outline: as §1
# [22] = biological target: Fuc(a1-2)Gal(b1-4)GlcNAc(b1-2)[Fuc(a1-2)Gal(b1-4)GlcNAc(b1-4)]Man(a1-3)[Fuc(a1-2)Gal(b1-4)GlcNAc(b1-2)Man(a1-6)]Man(b1-4)GlcNAc(b1-4)GlcNAc
# Outline: as §1
# [23] = biological target: Fuc(a1-2)Gal(b1-4)GlcNAc6S
# Outline: as §1
# [24] = biological target: Fuc(a1-2)Gal(b1-4)[Fuc(a1-3)]GlcNAc(b1-2)[Fuc(a1-2)Gal(b1-4)[Fuc(a1-3)]GlcNAc(b1-4)]Man(a1-3)[Fuc(a1-2)Gal(b1-4)[Fuc(a1-3)]GlcNAc(b1-2)Man(a1-6)]Man(b1-4)GlcNAc(b1-4)GlcNAc
# Outline: as §1
# [25] = biological target: Fuc(a1-2)[Gal(a1-3)]Gal(b1-4)GlcNAc(b1-2)Man(a1-3)[Fuc(a1-2)[Gal(a1-3)]Gal(b1-4)GlcNAc(b1-2)Man(a1-6)]Man(b1-4)GlcNAc(b1-4)GlcNAc
# Outline: as §1
# [26] = biological target: Fuc(a1-2)[GalNAc(a1-3)]Gal(b1-3)GalNAc(a1-3)[Fuc(a1-2)]Gal(b1-4)GlcNAc
# Outline: as §1
# [27] = biological target: Fuc(a1-2)[GalNAc(b1-3)]Gal
# Outline: as §1
# [28] = biological target: Fuc(a1-3)[Gal(b1-4)]GlcNAc(b1-3)GalNAc
# Outline: as §1
# [29] = biological target: Fuc(a1-3)[Gal(b1-4)]GlcNAc(b1-4)Gal(b1-4)[Fuc(a1-3)]GlcNAc(b1-4)Gal(b1-4)[Fuc(a1-3)]GlcNAc
# Outline: as §1
# [30] = biological target: Fuc(a1-3)[Gal(b1-4)]GlcNAc(b1-6)[Gal(b1-3)GlcNAc(b1-3)]Gal(b1-4)Glc
# Outline: as §1
# [31] = biological target: Fuc(b1-3)GlcNAc
# Outline: as §1
# [32] = biological target: Gal(a1-3)Fuc(a1-2)Gal(b1-4)GlcNAc(b1-3)[Gal(a1-3)Fuc(a1-2)Gal(b1-4)GlcNAc(b1-6)]GalNAc
# Outline: as §1
# [33] = biological target: Gal(b1-3)Gal
# Outline: as §1
# [34] = biological target: Gal(b1-3)[Fuc(a1-4)]GlcNAc(b1-3)Gal(b1-4)GlcNAc
# Outline: as §1
# [35] = biological target: Gal(b1-4)GalNAc(a1-3)[Fuc(a1-2)]Gal(b1-4)GlcNAc
# Outline: as §1
# [36] = biological target: Gal(b1-4)GlcNAc(b1-2)Man(a1-3)[Man(a1-6)]Man(b1-4)GlcNAc(b1-4)GlcNAc
# Outline: as §1
# [37] = biological target: Gal(b1-4)GlcNAc(b1-3)Gal(b1-4)GlcNAc(b1-3)Gal(b1-4)GlcNAc
# Outline: as §1
# [38] = biological target: Gal(b1-4)GlcNAc(b1-3)Gal(b1-4)[Fuc(a1-3)GlcNAc(b1-6)]Gal(b1-4)Glc
# Outline: as §1
# [39] = biological target: Gal(b1-4)GlcNAc(b1-6)GalNAc
# Outline: as §1
# [40] = biological target: Gal4S6S(b1-4)GlcNAc
# Outline: as §1
# [41] = biological target: GalNAc(b1-3)Gal
# Outline: as §1
# [42] = biological target: GlcNAc(b1-3)Gal(b1-4)GlcNAc
# Outline: as §1
# [43] = biological target: GlcNAc(b1-3)Man
# Outline: as §1
# [44] = biological target: Kdn(a2-3)Gal(b1-3)GlcNAc
# Outline: as §1
# [45] = biological target: Man(a1-2)Man(a1-3)[Man(a1-2)Man(a1-6)]Man(a1-6)[Man(a1-2)Man(a1-2)Man(a1-3)]Man
# Outline: as §1
# [46] = biological target: Man(a1-2)Man(a1-6)[Man(a1-3)]Man(a1-6)[Man(a1-2)Man(a1-2)Man(a1-3)]Man
# Outline: as §1
# [47] = biological target: Man(a1-2)Man(a1-6)[Man(a1-3)]Man(a1-6)[Man(a1-2)Man(a1-2)Man(a1-3)]Man(b1-4)GlcNAc(b1-4)GlcNAc
# Outline: as §1
# [48] = biological target: Man(a1-3)[Man(a1-6)]Man
# Outline: as §1
# [49] = biological target: Man(a1-3)[Man(a1-6)]Man(a1-6)[Man(a1-2)Man(a1-3)]Man(b1-4)GlcNAc(b1-4)GlcNAc
# Outline: as §1
# [50] = biological target: Man(a1-3)[Man(a1-6)]Man(a1-6)[Man(a1-3)]Man
# Outline: as §1
# [51] = biological target: Man(a1-3)[Man(a1-6)]Man(a1-6)[Man(a1-3)]Man(b1-4)GlcNAc(b1-4)GlcNAc
# Outline: as §1
# [52] = biological target: Neu5Ac(a2-3)Gal(b1-3)GalNAc(b1-4)[Neu5Ac(a2-8)Neu5Ac(a2-3)]Gal(b1-4)Glc
# Outline: as §1
# [53] = biological target: Neu5Ac(a2-3)Gal(b1-4)Glc
# Outline: as §1
# [54] = biological target: Neu5Ac(a2-3)Gal(b1-4)[Fuc(a1-3)]GlcNAc6S
# Outline: as §1
# [55] = biological target: Neu5Ac(b2-6)Gal(b1-4)GlcNAc
# Outline: as §1
# [56] = biological target: Neu5Gc(a2-3)Gal(b1-4)[Fuc(a1-3)]GlcNAc
# Outline: as §1
binder,measurement,setting,value
B1,glycan array binding signal (z-score),[1],2.18
same,glycan array binding signal (z-score),[2],2.85
same,glycan array binding signal (z-score),[3],-1.32
same,glycan array binding signal (z-score),[4],3.11
same,glycan array binding signal (z-score),[5],-0.433
same,glycan array binding signal (z-score),[6],1.01
same,glycan array binding signal (z-score),[7],0.659
same,glycan array binding signal (z-score),[8],-0.471
same,glycan array binding signal (z-score),[9],-0.169
same,glycan array binding signal (z-score),[10],1.65
same,glycan array binding signal (z-score),[11],-1.25
same,glycan array binding signal (z-score),[12],-0.643
same,glycan array binding signal (z-score),[13],1.33
same,glycan array binding signal (z-score),[14],-1.48
same,glycan array binding signal (z-score),[15],0.246
same,glycan array binding signal (z-score),[16],-0.377
same,glycan array binding signal (z-score),[17],0.422
B2,glycan array binding signal (z-score),[18],-0.158
same,glycan array binding signal (z-score),[19],0.376
same,glycan array binding signal (z-score),[20],0.536
same,glycan array binding signal (z-score),[21],-0.16
same,glycan array binding signal (z-score),[22],-0.137
same,glycan array binding signal (z-score),[23],0.114
same,glycan array binding signal (z-score),[24],-0.147
same,glycan array binding signal (z-score),[25],-0.167
same,glycan array binding signal (z-score),[26],-0.169
same,glycan array binding signal (z-score),[27],-0.242
same,glycan array binding signal (z-score),[28],-0.164
same,glycan array binding signal (z-score),[29],0.024
same,glycan array binding signal (z-score),[30],-0.165
same,glycan array binding signal (z-score),[31],-0.241
same,glycan array binding signal (z-score),[32],-0.159
same,glycan array binding signal (z-score),[33],-0.242
same,glycan array binding signal (z-score),[34],-0.137
same,glycan array binding signal (z-score),[35],-0.242
same,glycan array binding signal (z-score),[36],0.676
same,glycan array binding signal (z-score),[37],-0.242
same,glycan array binding signal (z-score),[38],-0.165
same,glycan array binding signal (z-score),[39],-0.2
same,glycan array binding signal (z-score),[40],-0.243
same,glycan array binding signal (z-score),[41],-0.243
same,glycan array binding signal (z-score),[42],-0.241
same,glycan array binding signal (z-score),[43],-0.243
same,glycan array binding signal (z-score),[44],-0.242
same,glycan array binding signal (z-score),[6],5.14
same,glycan array binding signal (z-score),[45],4.23
same,glycan array binding signal (z-score),[46],5.62
same,glycan array binding signal (z-score),[47],6.24
same,glycan array binding signal (z-score),[48],4.31
same,glycan array binding signal (z-score),[49],6.86
same,glycan array binding signal (z-score),[50],5.02
same,glycan array binding signal (z-score),[51],3.67
same,glycan array binding signal (z-score),[52],-0.154
same,glycan array binding signal (z-score),[53],-0.248
same,glycan array binding signal (z-score),[54],-0.244
same,glycan array binding signal (z-score),[55],-0.248
same,glycan array binding signal (z-score),[56],-0.236
